In PubChem BioAssay:
Activity calls are given as the source filed them.

Experiments:
[1] = molecular target: Albumin (Bos taurus) (UniProt P02769); experiment: compounds binding labelled BSA control protein – biochemical, small-molecule microarray, Alexa647 label, 635/667 nm fluorescence, artefact control for SMM control protein annotation, profiling panel (AID 1118); conditions: BSA-A647 binding, fluorescence 635 nm, higher = more signal;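 note: score merges 667 nm emission intensity and signal-to-noise per printed compound spot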
Chain of Albumin (Bos taurus) (P02769 whole entry, looked up): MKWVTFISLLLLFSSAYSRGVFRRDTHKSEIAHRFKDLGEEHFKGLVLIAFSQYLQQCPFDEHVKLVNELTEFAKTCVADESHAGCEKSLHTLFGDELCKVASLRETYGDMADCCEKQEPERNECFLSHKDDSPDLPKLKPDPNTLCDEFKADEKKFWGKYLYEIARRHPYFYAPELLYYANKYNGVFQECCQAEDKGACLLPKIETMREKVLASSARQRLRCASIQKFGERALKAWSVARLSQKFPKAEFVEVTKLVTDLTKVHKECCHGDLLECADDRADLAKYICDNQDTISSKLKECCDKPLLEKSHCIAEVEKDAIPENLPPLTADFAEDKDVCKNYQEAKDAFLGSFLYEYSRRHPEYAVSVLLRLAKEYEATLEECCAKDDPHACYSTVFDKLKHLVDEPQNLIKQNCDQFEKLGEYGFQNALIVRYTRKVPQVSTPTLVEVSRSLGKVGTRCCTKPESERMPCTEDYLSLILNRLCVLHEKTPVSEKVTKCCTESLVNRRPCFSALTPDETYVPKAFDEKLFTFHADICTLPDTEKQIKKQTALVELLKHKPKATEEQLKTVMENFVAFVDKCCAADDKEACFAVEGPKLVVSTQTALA

[2] = probe aXIP binding to arrayed compounds – biochemical, NeuroSMM set, 635/667 nm fluorescence, primary screen (AID 1119); conditions: small-molecule microarray, higher = more signal, called active from +8 up or from −8 down;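 note: probe is the protein aXip251-270 applied at 1 µg/mL to compound-printed slides; binding of probe to printed compounds measured as 667 nm fluorescence plus signal to noise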
[3] = probe aNOTCH3 binding on compound microarray – biochemical, small-molecule microarray, 635/667 nm fluorescence, primary screen (AID 1120); conditions: higher = more signal;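 note: probe is a biotin-tagged antibody raised against NOTCH3 rather than NOTCH3 protein; score merges spot fluorescence near 667 nm with spot signal to noise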
[4] = probe aNOTCH2 binding on compound microarray – biochemical, small-molecule microarray, 635/667 nm fluorescence, primary screen (AID 1121); conditions: higher = more signal;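 note: score merges feature fluorescence read at 667 nm with its signal to noise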
[5] = molecular target: Carbonic anhydrase 2 (Homo sapiens) (UniProt P00918); experiment: compounds binding carbonic anhydrase 2 – biochemical, small-molecule microarray, Alexa647-labelled CAII, profiling panel (AID 1122); conditions: CAII-A647 binding fluorescence, higher = more signal
[6] = COS7 lysate on small-molecule microarray, probe aHis, 635 nm (AID 1123); conditions: COS7 cell lysate, fluorescence, higher = more signal;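 note: z-score combines 667nm fluorescence intensity with signal-to-noise per printed compound spot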
[7] = probe aLAP1 signal on lysate-treated microarray – cell lysate, small-molecule microarray, COS7 lysate, primary screen (AID 1124); conditions: probe aLAP1, fluorescence, higher = more signal;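 note: lysate comes from COS7 cells expressing LAP1 and is applied at 0.3 µg/mL; score merges spot fluorescence near 667 nm with signal-to-noise over triplicate slides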
[8] = tested on: Sam68 (KHDRBS1); experiment: compounds binding KHDRBS1 protein – biochemical, small-molecule microarray, 635 nm fluorescence, primary screen (AID 1125); conditions: higher = more signal;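 note: score merges 667 nm channel intensity with signal to noise over triplicate slides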
[9] = tested on: Chordin-like protein 2 (CHRDL2); experiment: compounds binding chordin-like 2 – biochemical, small-molecule microarray, 635 nm fluorescence, primary screen (AID 1126); conditions: fluorescence 635 nm, higher = more signal;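 note: printed compound slides probed with Chrdl2 protein at 4 µg/mL for 1 h at 4 C; score merges 667 nm emission intensity with signal to noise over three replicate slides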
[10] = molecular target: Concanavalin-A (Canavalia ensiformis) (UniProt P02866); experiment: compounds binding concanavalin A lectin – biochemical, small-molecule microarray, Alexa647 label, 635 nm, artefact control for SMM control protein annotation, primary screen (AID 1127); conditions: ConA-A647 binding fluorescence, higher = more signal;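 note: z combines 667 nm emission intensity with signal-to-noise across three replicate slides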
Chain of Concanavalin-A (Canavalia ensiformis) (P02866 whole entry, looked up): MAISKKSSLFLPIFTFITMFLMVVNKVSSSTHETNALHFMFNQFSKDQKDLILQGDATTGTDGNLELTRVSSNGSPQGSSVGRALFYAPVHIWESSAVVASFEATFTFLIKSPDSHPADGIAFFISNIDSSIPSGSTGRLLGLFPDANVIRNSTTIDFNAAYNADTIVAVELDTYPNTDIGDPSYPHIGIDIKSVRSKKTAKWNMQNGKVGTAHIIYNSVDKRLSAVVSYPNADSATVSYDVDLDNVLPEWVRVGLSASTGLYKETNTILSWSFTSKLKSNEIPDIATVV

Structure (SMILES)	composite z-score [1]	composite Z-score [2]	composite z-score [3]	composite z-score [4]	composite z-score [5]	composite z-score [6]	composite z-score [7]	composite z-score [8]	composite z-score [9]	composite z-score [10]
CC(C)CNC(=O)[C@@]1(Cc2ccccc2I)c2ccccc2C(=O)N(C2CCCCC2)[C@H]1c1ccc(CO)cc1	0.82	2.21 (inactive)	-0.139	-0.0432	0.619	2.1	2.06	0.342	0.133	0.565
COC(=O)[C@@]1(Cc2ccc(F)cc2)[C@H]2c3cc(C(=O)N(C)C)n(Cc4ccccc4)c3C[C@H]2CN1C(=O)c1ccccc1	0.816	0.0843 (inactive)	0.215	0.0431	0.183	2.05	0.495	0.78	-0.643	1.04
CC(CO)N1C(=O)[C@@H]2C3C(=O)OCCC/C=C\[C@H]3OC23C=CCN(C(C)(C)C)C(=O)[C@@H]13 (stereo not given in full)	-0.757	-0.483 (inactive)	-0.103	-0.167	0.872	0.295	0.198	-0.0677	-0.184	0.0099
CCCC[C@@H]1C[C@H]1[C@@H](NC(=O)c1cccs1)c1ccc(-c2ccccc2)cc1	0.1	-0.252 (inactive)	0.206	-0.14	0.254	0.874	-0.202	0.393	0.0355	0.432
CCCCN1CC=CC23O[C@@H]4C=CCCOC(=O)C4[C@H]2C(=O)N(CCCCCCO)[C@@H]3C1=O (stereo not given in full)	0.339	0.0289 (inactive)	-0.275	-0.175	0.876	0.376	0.316	0.474	-1	-0.254
Cc1ccc(S[C@]2(C(=O)NCCCN(C)C)CC(=O)N(Cc3ccccc3C(F)(F)F)[C@@H]2c2ccc(CO)cc2)cc1	0.54	-0.676 (inactive)	-0.0639	-0.0013	0.211	0.0645	-0.41	0.0809	-0.327	-1.48
C=CCN1C(=O)[C@]2(O[C@H](CCn3cc([C@H](O)c4ccccc4)nn3)[C@@H]([Si](C)(C)c3ccc(OC)cc3)[C@@H]2C)c2cc(N3CCC3=O)ccc21	0.621	0.156 (inactive)	-0.226	-0.0826	0.337	0.855	0.407	0.564	0.587	0.882
CCOC(=O)C[C@H]1[C@H](OC(=O)c2ccccc2-c2ccccc2)[C@@H](NC(=O)CC(C)C)c2cc(OCCCO)ccc2N1C(=O)Cc1ccc(OC)cc1	0.401	0.692 (inactive)	0.0708	-0.118	-0.132	0.761	-0.201	0.488	0.246	0.482
Cc1nc2cc(Br)ccc2c(=O)o1	0.367	0.239 (inactive)	-0.013	-0.124	0.633	0.495	0.108	0.384	0.126	0.724
O=C(CS)NCCCCCCNC(=O)[C@@H]1C[C@@H]2C(=O)N[C@@H](Cc3ccccc3)C(=O)N2[C@@H]1c1cccc(OCCO)c1	-0.623	0.439 (inactive)	0.169	-0.0248	0.567	2.28	-0.488	1.29	0.892	1.15
COC(=O)[C@@]1(Cc2ccc(OC)cc2)[C@H]2c3cc(C(=O)N(C)C)n(C)c3C[C@H]2CN1C(=O)c1ccccc1	1.03	0.0517 (inactive)	0.839	0.284	0.76	3.16	0.0675	1.31	-0.1	1.15
C=CC[C@@]1(C(=O)NCCN2CCOCC2)N=C(c2ccc(OCCCO)cc2)O[C@@H]1c1ccccc1N=[N+]=[N-]	0.711	0.346 (inactive)	-0.396	-0.109	0.716	1.62	0.232	0.176	0.703	-0.572
C=CCOC(=O)[C@H]1[C@@H]2C(=O)O[C@@H](c3ccccc3)[C@@H](c3ccccc3)N2[C@@H](c2ccc(OCCOC(=O)[C@H]3C[C@H]4C(=O)N[C@@H](CCCC[N+](C)(C)C)C(=O)N4[C@H]3c3ccc(O)cc3)cc2)[C@]12C(=O)Nc1ccc(I)cc12	-0.763	1.88 (inactive)	0.191	0.0482	-0.141	0.502	-0.432	1.11	1.11	0.401
C=CCN1C(=O)[C@]2(O[C@H](CCn3cc([C@H](O)c4ccccc4)nn3)[C@@H]([Si](C)(C)c3ccc(OC)cc3)[C@@H]2C)c2ccccc21	-0.0698	0.0503 (inactive)	-0.253	-0.156	-0.238	-0.011	0.0809	-0.776	-0.278	-0.847
C=CCNC(=O)[C@@H]1[C@H]2C(=O)O[C@H](c3ccccc3)[C@H](c3ccccc3)N2[C@H](c2ccc(OCCO)cc2)[C@@]12C(=O)Nc1ccc(C#CCC(C(=O)OC)C(=O)OC)cc12	0.64	0.788 (inactive)	0.277	0.0302	0.641	2	0.978	1.29	0.392	1.16
C=CCN1C(=O)[C@@]2(Cc3ccccc31)N=C(c1ccc(OCCCO)cc1)O[C@H]2c1ccccc1	-0.519	0.302 (inactive)	0.307	0.125	0.401	2.8	0.843	1.17	0.885	1.17
O=C(NC1CC1)[C@@H]1c2ccccc2C(=O)N(Cc2ccccc2Cl)[C@H]1c1ccc(CO)cc1	-0.243	0.0965 (inactive)	0.0765	-0.0411	0.633	2.33	0.108	1.33	0.516	1.02
